SARS PLpro yeast: SARS-CoV PLP inhibition in yeast; S. cerevisiae expressing SARS-CoV PLpro, growth rescue; Potency, µM (top dose mostly 32.9 µM), inactives show at the top dose activity, positive = growth rescue, actives largely listed as activators; hit rate 0.19% among 330,000; AID 485353; calls by dose curve; note: potency is the fitted concentration of half-maximal effect; 0% is about no effect; nearly all actives have a fitted effect of over 55% in size
FMDV antiviral: antivirals against foot and mouth disease virus; FMDV antiviral cell-based qHTS; Potency, µM (titrated, usually from 57.9 µM), for the others: at the top dose activity change, negative = inhibition, most hits filed as inhibitors; hit rate 1.2% among 410,000; AID 1159524; calls by dose curve; tested in HEK293T cells; note: read-out not given here; potency is the fitted concentration of half-maximal effect; % is set by controls: 0 for no effect and ±100 for the full control effect; nearly all actives have a fitted effect of over 45% in size
HCMV antiviral: inhibitors of human cytomegalovirus; HFF cells, HCMV-luciferase reporter, 72 h; hits give low values; activity change, negative = inhibition, % at 57.5 µM; hit rate 4.5% among 410,000; in the data active = activity change below about -60%; inconclusive = no clear call, values can overlap the other calls; inactive = above about -39%; note: % is set by controls: 0 for no effect and ±100 for the full control effect
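HFF cells seeded 16 h at 37C, treated with compounds, infected with luciferase-reporter HCMV at MOI 1 PFU/cell; luciferase read at 72 h post infection, normalized to buffer-only and Salinomycin controls.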
Lassa entry inh: blocks Lassa virus binding to or entry into cells. Lassa virus pseudotype entry inhibition, cell reporter. Potency, µM (series often up to 37.9 µM), without a hit: top-dose activity change, negative = inhibition, hits mostly inhibitors. hit rate 1.2% among 300,000. AID 540256; calls by dose curve; tested in HEK293 cells; note: potency is the fitted concentration of half-maximal effect; % is set by controls: 0 for no effect and ±100 for the full control effect; nearly all actives have a fitted effect of over 50% in size
MARV entry inh: Marburg virus entry inhibition; hit rate 1.8% among 300,000; Marburg virus pseudotyped entry inhibition, cell reporter; Potency, µM (titrated, usually from 37.8 µM), for inactives: at the highest dose activity change, negative = inhibition, usual class: inhibitors; calls by dose curve; tested in HEK293 cells; note: potency is the fitted concentration of half-maximal effect; % is set by controls: 0 for no effect and ±100 for the full control effect
HCV inh: blocks hepatitis C virus; Huh7.5.1 HCVcc-Cre infection, luciferase reporter, 44 h; Potency, µM (highest dose often 41.8 µM), for inactives: at the top dose activity change, negative = inhibition, actives largely listed as inhibitors; hit rate 3.4% among 340,000; active = well fitted inhibition curve with a large enough effect; inconclusive = small, poorly fitted or top-dose-only effect, or another doubt; inactive = no such curve, though single readings can be large or run the other way; note: potency is the fitted concentration of half-maximal effect; % is set by controls: 0 for no effect and ±100 for the full control effect
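Compounds are dispensed onto cells plated 4 h earlier at 1,000 per well, with HCVcc-Cre virus (about 0.5 moi) added next. Following 44 h of culture, luminescent signal is measured for 15 sec after 15 min with substrate at room temperature.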
Numbers without * were called inactive; ? = inconclusive; . = no result shown; [ ] = remark or other dose. Most compounds without a hit are left out; they make up all but 8% or so of the library.

SMILES	SARS PLpro yeast	FMDV antiviral	HCMV antiviral	Lassa entry inh	MARV entry inh	HCV inh
Cc1ccc(C(=O)c2c3ccccc3[n+]([O-])n2CCC(=O)O)cc1	-13%	63%	-6	.	.	13%
COc1ccc(S(=O)(=O)Nc2ccc3c(c2)N(C(C)=O)CCC3)cc1F	.	10µM*	-11	?	.	.
Cc1ccc(Cl)cc1N1CCN(C(=O)C2(S(=O)(=O)c3ccc(Cl)cc3)CC2)CC1	-16%	?	31	1%	-19%	14µM*
CCc1ccc(NC(=O)c2ccc(F)c(S(=O)(=O)NCCc3ccc(OC)c(OC)c3)c2)cc1	.	?	-83*	?	.	.
COc1cc(=O)n2c(c1C(=O)N(C)Cc1nccs1)CCN(Cc1ccc(F)c(F)c1)CC2	.	-3%	.	.	.	.
O=C(Nc1ccccc1)Nc1nnc(-c2ccccc2)o1	1%	-1%	7	-4%	-9%	-2%
COCCCNC(=S)N1CCN(c2nc(-c3ccc(F)cc3)cs2)CC1	11%	?	-85*	.	.	10µM*
CCN1C(=O)[C@@H]2[C@H]3[C@H](O)[C@H](O)CC(=NO[C@H](C)CN4CCCc5nc(C)c(C)cc54)[C@@H]3CC[C@H]2C1=O	.	.	.	.	2%[14.2 µM]	.
COc1ccccc1CNc1nc(NCc2ccc(NC(C)=O)cc2)c2sccc2n1	.	-25%	-8	.	.	.
COc1ccccc1C(CNC(=O)CNC(=O)c1ccccc1Cl)N1CCCC1 (centres undefined)	-9%	-11%	-101*	.	.	-10%
Cc1nn(C(C)(C)C)c(OC(=O)c2ccc3c(c2)OCO3)c1S(=O)(=O)c1ccccc1	-28%	?	-23	8.9µM*	?	-1%
CN(C)CCCN1C(=O)c2cccc3cccc(c23)C1=O	-1%	-10%	-64*	-18%	?	?
Cc1ccc(-c2csc3nc(C)n(N)c(=O)c23)cc1	-1%	6%	-86*	.	.	7%
O=C(NCc1ccco1)c1ccc2c(=O)n(Cc3ccco3)c(SCC(=O)N3CCCC3)nc2c1	0%	-3%	-24	10%	?	13µM*
Fc1cccc(Cc2noc(CN3CCCN(C4Cc5ccccc5C4)CC3)n2)c1	-2%	7%	-11	7%[46.1 µM]	11µM*	-4%
CC(=O)Nc1sc(N/N=C/c2ccccc2F)nc1-c1ccc(C)cc1	1%	74%	-1	.	-9%	13µM*
CC1=Nc2cc(C(=O)NC3CCCC3)ccc2Sc2ccc(Cl)cc21	.	-25%	-72*	?	.	.
O=C(Cc1ccc(Cl)cc1)c1c[nH]c(C(=O)NCc2cccnc2)c1	1%	7.9µM*	25	.	.	?
COC(=O)[C@]1(C)CCC[C@@]2(C)C3CC[C@@]4(C)C[C@]3(CCC21)CC(=O)N4Cc1ccc(OC)cc1 (some centres undefined)	0%	?	6	.	.	13µM*
CCOC(=O)C1=C(CC)OC(N)=C(C#N)C1c1cccs1 (centres undefined)	0%	.	32	12%	1%	3%
COc1ccc(OC)c([C@H](O)c2coc3ccc(O)c(CN4CCOCC4)c23)c1	.	.	.	.	16%	.
O=C(NC(=S)NC1CCCCC1)c1ccccc1	18%	86%	-98*	?	21%	4%
Cc1cc(C)c(C(N)=O)c(SCC(=O)c2cc(C)c(C)cc2C)n1	5%	?	-35	-9%	-18%	?
COCCn1c(C)cc(C(=O)CSc2cc(C)c3ccccc3n2)c1C	12%	10%	?	?	?	?
Cc1ccc(NC(=O)CCSc2nnc(-c3ccco3)o2)cc1	-6%	-11%	-12	5%	-13%	?
SMILES	SARS PLpro yeast	FMDV antiviral	HCMV antiviral	Lassa entry inh	MARV entry inh	HCV inh
S=C(NCc1cccs1)Nc1ccccc1Cl	1%	38%	-33	-2%	0%	12%
Fc1ccc2c(c1)-c1nc(-c3ccccc3)cc(-c3ccccc3)c1CO2	.	0%	-19	-7%[46.1 µM]	-18%[46.1 µM]	.
COc1ccc(-c2nc3c4ccccc4n(CC(=O)N4CCN(c5ccccc5OC)CC4)c(=O)n3n2)cc1	.	15%	21	-20%[46.1 µM]	.	.
Cc1ccc2oc(=O)c3cnn(CC(=O)Nc4ccccc4N4CCN(C)CC4)c3c2c1	13%	-21%	?	.	3%	14µM*
Cc1cccc(OCc2nc(CC(=O)Nc3ccc(Cl)cc3)cs2)c1	.	-2%	-12	-1%[46.1 µM]	7%[46.1 µM]	.
C=CCn1c(C)cc(C2=NNC(=Nc3ccc(C)cc3)SC2)c1C	-3%	29%	-9	6%[46.1 µM]	?	1%
CCCc1nc(SCC(=O)NNC(=O)c2ccc(OC)cc2)c2ccccc2n1	2%	-29%	?	.	.	-15%
CCOC(=O)c1ccc(NC(=S)N(CCCN2CCN(CC)CC2)Cc2cccs2)cc1	1%	46%	1	10µM*	10µM*	?
O=C(Nc1nc2ccc(Br)cc2s1)c1ccco1	-6%	12%	115	?	?	-17%
Cc1nc(C)c(-c2csc(Nc3ccc(S(N)(=O)=O)cc3)n2)s1	-1%	-19%	-18	?	?	11µM*
COc1ccc(NC(=O)c2c(C)oc3ccc(O)c(CN4CCC(C)CC4)c23)cc1	.	-12%	?	?	11µM*	.
CC1=CC(C)(C)Nc2ccc(Cc3ccc4c(c3)C(C)=CC(C)(C)N4)cc21	-3%	14%	-20	.	.	10µM*
COc1ccc(NC(=O)C2CCCN(S(=O)(=O)c3ccc(-n4cnnn4)cc3)C2)cc1 (centres undefined)	2%	-4%	-24	-23%[46.1 µM]	-18%[46.1 µM]	-8%
Cc1ccc(-n2cccc2C(=S)N=P(N(C)C)(N(C)C)N(C)C)cc1	-2%	?	-80*	?	?	?
COc1ccccc1OCCn1c(NC(=O)c2ccccc2Cl)nc2ccccc21	.	32%	31	-29%[46.1 µM]	?	.
c1cc2cc(CNc3nc(NCC4CC4)nc4ccsc34)ccc2o1	.	?	-74*	.	.	.
CCc1ccc(NC(=O)c2cccc(N3CCCS3(=O)=O)c2)cc1	.	7%	14	-5%[46.1 µM]	.	.
Cc1ccccc1-c1cc2nccc(-c3cc(Cl)ccc3O)n2n1	.	1%	16	-6%[46.1 µM]	-7%[46.1 µM]	.
COc1cc(CN2CCc3nnc(C(NS(C)(=O)=O)C(C)C)n3CC2)ccc1F (centres undefined)	.	-8%	.	.	.	.
O=C(c1cccs1)N1C[C@@H](O)[C@@H](n2cc(C3CC3)nn2)C[C@@H]1c1ccccc1	.	.	.	8%[46.1 µM]	.	.
NC(=O)CSc1nc(C23CC4CC(CC(C4)C2)C3)nc2ccccc12	-2%	-14%	-36	.	.	3%
CC(Sc1nc2ccccc2c(=O)n1C)C(=O)Nc1ccc2c(c1)OCCO2 (centres undefined)	-6%	?	-80*	.	.	10µM*
C[C@H]1[C@@H](NS(=O)(=O)c2ccc([N+](=O)[O-])cc2[N+](=O)[O-])CC[C@@]23CCCN2C(=O)CCC[C@@H]13	.	.	12	.	.	.
